Compounds without any hit were thinned out: in the full panel of roughly 83,000, 20% have a hit.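 Single-dose data. Exposure time 48 hours. Values below 10 considered active.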 Unmarked numbers belong to inactive results. Calls of active or inactive are those of the source.
Tests used:
Assay in all cases: NCI-60 one-dose screen, 48 h (100 = growth as untreated, 0 = no growth, -100 = all killed)
Details in all cases: 10 µM unless noted
[1] = test system: NCI-H23 lung
[2] = test system: NCI-H226 lung
[3] = test system: NCI-H322M lung
[4] = test system: HOP-62 NSCLC
[5] = test system: NCI-H460 lung
[6] = test system: HOP-92 NSCLC
[7] = test system: NCI-H522 lung
[8] = test system: A549/ATCC NSCLC
[9] = test system: 786-0 renal
[10] = test system: COLO 205 colon
[11] = test system: DU-145 prostate
[12] = test system: K-562 leukemia
[13] = test system: MALME-3M melanoma
[14] = test system: MDA-MB-231 breast
[15] = test system: RXF 393 renal
[16] = test system: SF-268 CNS
[17] = test system: SF-295 CNS
[18] = test system: SF-539 CNS
[19] = test system: UACC-257 melanoma
[20] = test system: M14 melanoma

Row | SMILES | growth [1] | growth [2] | growth [3] | growth [4] | growth [5] | growth [6] | growth [7] | growth [8] | growth [9] | growth [10] | growth [11] | growth [12] | growth [13] | growth [14] | growth [15] | growth [16] | growth [17] | growth [18] | growth [19] | growth [20]
1 | CC(C)=CCC[C@](C)(O)[C@H]1CC[C@]2(C)[C@@H]1CC[C@@H]1[C@@]3(C)CC/C(=N/O)C(C)(C)[C@@H]3CC[C@]12C | -56.9% [100 µM] (active) | 11.3% [100 µM] | -1.07% [100 µM] (active) | -50.9% [100 µM] (active) | -7.45% [100 µM] (active) | -62% [100 µM] (active) | -28.9% [100 µM] (active) | -70.4% [100 µM] (active) | -21.1% [100 µM] (active) | -43.5% [100 µM] (active) | -15.4% [100 µM] (active) | 10.9% [100 µM] | -69.7% [100 µM] (active) | -34.2% [100 µM] (active) | -32.5% [100 µM] (active) | 11.5% [100 µM] | -66.5% [100 µM] (active) | -53.9% [100 µM] (active) | 19.8% [100 µM] | -13.6% [100 µM] (active)
2 | COc1cc2c(cc1OC(C)=O)C(=O)CCCC2 | 93.6% | 98.1% | 89.9% | 75.4% | 105% | 79% | 78% | 85.8% | 86.9% | 135% | 128% | 186% | 93.3% | 112% | 94.2% | 107% | 107% | 90.9% | 86.7% | 87.9%
3 | CCCCCn1c(C)cc(/C=C\c2ccc3cc(C)ccc3[n+]2C)c1C | 3.14% (active) | -58.4% (active) | 30.3% | -58.9% (active) | -75.1% (active) | -64% (active) | -36.7% (active) | -84.5% (active) | -76.7% (active) | -92.5% (active) | -52.3% (active) | 9.64% (active) | -67.5% (active) | -46.8% (active) | -60.8% (active) | -61% (active) | -90.9% (active) | -85.8% (active) | -99.1% (active) | -71.2% (active)
4 | COC(=O)C(=Cc1ccccc1[N+](=O)[O-])C(=O)OC | 38.8% | 97.6% | 54.9% | 104% | 41.2% | 16.5% | -3.3% (active) | 44.2% | 41.3% | 38% | -45.6% (active) | -12% (active) | 25.2% | 48% | -29.1% (active) | 0.377% (active) | 97.1% | 58.1% | 57.1% | 32%
5 | CN(C)Cc1ccc[nH]1 | 93.2% | 93.3% | 130% | 117% | 103% | 103% | 67.6% | 99.4% | 107% | 101% | 115% | 113% | 126% | 77.6% | 95.3% | 103% | 90.1% | 92.3% | 0.0923% (active) | 93.2%
6 | CC(C)c1ccc(/C=N/N=C(N)N)cc1 | 80.7% | 93.2% | 106% | 84.3% | 91.1% | 24.1% | 66.7% | 88.8% | 93.4% | 59.8% | 98.9% | 19.9% | 88.4% | 89.3% | 89.4% | 88.5% | 67% | 91.8% | 77% | 84.9%
7 | CCOC(=O)CC(c1ccccc1)C(C#N)c1ccccc1 (stereo not given) | 102% | 95.4% | 108% | 96.2% | 105% | 90.9% | 95.9% | 99.3% | 98.7% | 100% | 104% | 108% | 90.9% | 106% | 87.5% | 99.4% | 110% | 109% | 94.2% | 91.8%
8 | CC(C)C1=NOC(=O)C1=Cc1cn(-c2ccccc2)nc1-c1cccc([N+](=O)[O-])c1 | 91.9% | 102% | 98.1% | 99.1% | 87.9% | 88.8% | 74.7% | 97% | 76.7% | 109% | 84.9% | 33.4% | 109% | 93.1% | 68.9% | 94.1% | 99.1% | 98.1% | 104% | 78.3%
9 | Nc1nc(Cl)c2ncn(Cc3cc4c(cc3I)OCO4)c2n1 | 75.2% | 85.8% | 65.4% | 36.1% | 18% | 82.4% | 14.7% | 45.6% | 44.4% | 21.1% | 52.8% | 15.9% | 63.7% | 40.9% | 66.3% | 62.1% | 42.5% | 46.5% | 81.4% | 76%

— PubChem BioAssay (NCI)
